Assay outcomes (PubChem)
Cl transport mod: KCC2 (human) Cl- transport modulation; actives 2.2% (n = 190,000); AID 1456; Q9H2X9; B-score of Tl+ flux slope (higher = more flux/activation; lower = inhibition) at 10 µM; KCC2 cells, thallium flux FluoZin-2 fluorescence;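 active = thallium flux slope and its plate-corrected score both differing from the plate sample mean at a set confidence after two filtering rounds, in either direction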;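 note: slope of fluorescence scaled to starting intensity during 10 to 20 s after thallium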
INS promoter inh: TRM-6 insulin promoter activity inhibition. TRM-6 cells (human fetal islet line), insulin promoter-eGFP reporter, imaging; reporter expression induced with tamoxifen. inhibition, % at 2 µM. actives 0.9% (n = 130,000);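 active = inhibition above the mean plus 3 SD, with well images judged a real hit on visual review, cut at about 60% in these data, passing the limit was not always enough; inconclusive = inhibition over the cutoff but images rejected on review; inactive = inhibition not above the cutoff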
ROMK mod: human ROMK K+ channel modulation, primary screen; P48048; Tet-inducible ROMK, thallium flux fluorescence; actives lie on both sides; B-score at 10 µM; actives 2% (n = 130,000);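 active = signal ratio slope over the read window, or its plate-corrected B-score, at least 3 SD from the plate mean, either direction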;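 note: B-score of the F/F0 ratio slope over 7 to 12 s after thallium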
Target sequence (P48048 whole entry, looked up): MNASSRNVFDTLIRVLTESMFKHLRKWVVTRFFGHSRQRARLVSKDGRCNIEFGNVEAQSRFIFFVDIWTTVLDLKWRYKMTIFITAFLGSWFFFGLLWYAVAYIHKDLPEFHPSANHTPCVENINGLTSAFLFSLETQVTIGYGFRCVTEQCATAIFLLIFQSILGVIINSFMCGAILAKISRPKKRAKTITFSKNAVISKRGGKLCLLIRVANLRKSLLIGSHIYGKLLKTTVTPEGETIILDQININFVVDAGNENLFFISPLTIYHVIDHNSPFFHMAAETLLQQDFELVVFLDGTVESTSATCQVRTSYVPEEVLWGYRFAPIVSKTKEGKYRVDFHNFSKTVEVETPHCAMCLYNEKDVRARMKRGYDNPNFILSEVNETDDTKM
Lmaj promast: Leishmania major promastigote growth inhibition | Leishmania major promastigotes, resazurin fluorescence viability | actives 9% (n = 200,000) | inhibition, % at 10 µM; in the data active = inhibition above about 50%;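 note: promastigotes grown with compound for 44 hours at 28 °C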
WT yeast gro inh: growth inhibition of WT yeast, mitochondrial fusion screen. mitochondrial fusion phenotypic screen, WT strain. inhibition, % at 10 µM. actives 2.1% (n = 190,000); in the data active = inhibition above about 58%; tested in S. cerevisiae
Ins promoter up: MIN6 insulin promoter up-regulation; actives 0.3% (n = 190,000); z-score at 5 µM; MIN6 insulin promoter-GFP reporter, high-content imaging; active compounds read high;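 active = z-score above 3 at 5 µM with at least 500 cells counted in the well; inconclusive = wells under 500 cells, flagged as cytotoxic or low count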
Numbers stand for hits; – = inactive; ? = inconclusive; · = no result shown. Only some compounds are listed: those with a hit (about 12% of all), similar ones and a draw of the others.

SMILES	Cl transport mod	INS promoter inh	ROMK mod	Lmaj promast	WT yeast gro inh	Ins promoter up
O=C(c1ccc(Cl)cc1)N1CCN(c2ccc(F)cc2)CC1	–	–	·	–	71	–
COc1cccc(CN(C)c2nc(-c3cccs3)nc3ccccc23)c1	–	–	·	92	66	–
O=C(NCCc1c[nH]c2ccccc12)/C(=C\c1ccco1)NC(=O)c1ccco1	–	–	–	56	–	–
Clc1ccc(OCCn2c(-c3ccco3)nc3ccccc32)cc1	–	–	–	–	83.0	·
S=c1[nH]nc(-c2ccccn2)n1/N=C/c1cccs1	–	–	–	–	–	–
O=C(NC1CCCCC1)C(c1ccc(F)cc1)N(Cc1ccco1)C(=O)Cn1nnc2ccccc21 (stereo not given)	–	·	–	–	–	–
Cn1ccnc1SCC(=O)Nc1cc(S(=O)(=O)N2CCOCC2)ccc1Cl	–	–	–	61.7	–	–
CN(C)CCCN(C(=O)COc1ccc(Cl)cc1)c1nc2c(F)cccc2s1	–	–	–	–	–	–
O=C(CSc1ccccn1)Nc1ccc(Cl)cn1	–	·	–	–	–	–
Cc1ccc2nc(NCC(=O)NN)nc(-c3ccccc3)c2c1	–	·	·	·	·	·
CCN(C(=O)CSc1nnc(-c2ccccc2)n1C)C1CCS(=O)(=O)C1 (stereo not given)	–	·	–	–	–	–
CN1C(=C2C(=O)OC(C)(C)OC2=O)Sc2ccccc21	–	–	·	99	–	–
c1ccc(-c2nnc(-c3ccccc3)c(-c3c[nH]c4ccccc34)n2)cc1	–	–	·	–	–	–
COc1ccc(OC)c(NC(=O)CC2SC(=Nc3ccc(F)cc3)N(CCC3=CCCCC3)C2=O)c1 (stereo not given)	–	–	·	55	–	–
CCN(CC)CCOC(=O)/C=C/c1ccccc1OC	–	–	–	–	–	–
CC(C)c1ccccc1NC(=S)N1CCN(Cc2ccc3c(c2)OCO3)CC1	–	–	–	76.9	–	–
Cc1cccc(OCCCSc2nc3ccc(C)cc3[nH]2)c1	–	–	·	–	82	–
Cc1cc2cc(CNS(=O)(=O)N(C)C)ccc2[nH]1	–	?	·	–	–	–
Cc1nc2c(c(C)nn2-c2ccccc2)c(C)c1CCC(=O)Nc1ccc(CN2CCCC2)cc1	–	·	–	·	·	–
Cc1ccc(S(=O)(=O)N(C)C)cc1NC(=O)COC(=O)COc1ccccc1[N+](=O)[O-]	–	·	–	–	–	–
O=C(c1cc2nc(-c3ccc(F)cc3)cc(C(F)(F)F)n2n1)N1CCCCC1c1cccnc1 (stereo not given)	–	–	–	96	–	–
CNC(=S)N/N=C(\C)c1ccccc1	–	·	·	·	·	–
O=C(CN1CCN(c2ccccc2)CC1)N1CCc2[nH]c3ccccc3c2C1	–	–	·	91	–	–
CCOC(=O)c1cnc(SCC(=O)N2CCC(C(N)=O)CC2)nc1N	–	·	–	–	–	–
Cc1nc2ccccc2n1CC(=O)NC1CCCCCC1	–	·	–	·	·	–
SMILES	Cl transport mod	INS promoter inh	ROMK mod	Lmaj promast	WT yeast gro inh	Ins promoter up
O=c1c2sccc2n(Cc2cc(=O)n3ccccc3n2)c(=O)n1-c1ccccc1	–	–	–	–	–	–
OC1(c2cn(Cc3ccccc3)nn2)CCCCC1	–	·	·	–	–	5.9
Cn1c(=O)cc(N2CCc3ccccc32)[nH]c1=O	–	·	·	–	–	–
O=C(NCc1ccc(Cl)cc1)C(=O)NCC1OCCN1C(=O)c1ccc(Cl)cc1 (stereo not given)	–	69	–	–	–	·
Clc1ccc(CSC2=NCCCN2)cc1Cl	–	·	·	91	–	–
CCOC(=O)C1CCCN(C2CCN(Cc3nc(Cc4ccccc4)no3)CC2)C1 (stereo not given)	·	·	·	–	–	–
Cc1cc(C)c(S(=O)(=O)c2c(C)cccc2C)c(Cl)n1	–	–	·	100.3	–	·
O=S(=O)(Nc1ccc(S(=O)(=O)N2CCCCC2)cc1)c1ccc(Br)s1	–	–	·	–	–	–
Cc1ccc(C(C(=O)NC2CCCC2)N(Cc2cccnc2)C(=O)c2snc(C(N)=O)c2N)o1 (stereo not given)	–	·	·	–	–	–
COC(=O)c1c(NC(=O)CN2CCC3(O)CCCCC3C2c2ccccc2OC)sc(C)c1C (stereo not given)	–	·	–	–	73.3	–
CCOC(=O)C1(C)NC(c2ccc(OC)cc2OC)C2C(=O)N(CC)C(=O)C21 (stereo not given)	–	–	–	–	–	·
O=c1[nH]c(CN2CCN(c3ccccc3O)CC2)nc2ccccc12	–	–	·	–	–	–
Cc1ccc(NC(=S)N2CCN(Cc3ccc4c(c3)OCO4)CC2)c(C)c1	–	–	·	89.2	·	·
Cc1ccccc1OCCOc1ccccc1C=C(C#N)C#N	–	–	·	78.2	–	·
O=C(Nc1cccc(C(F)(F)F)c1)n1cc(-c2ccccn2)c(N2CCOCC2)n1	–	–	–	–	77	–
COc1ccccc1NC(=O)C1=C(C)Nc2nnnn2C1c1cc(Br)ccc1OC (stereo not given)	·	–	–	96.7	–	–
COc1cc(/C(C)=N/NC(=S)NC(C)C)cc(OC)c1OC	–	·	·	–	–	–
O=C(Cn1c(=O)oc2cc(S(=O)(=O)N3CCc4ccccc43)ccc21)NC1CCCC1	–	·	·	98.5	–	–
COc1cccc(/C=N\NC(=O)c2ccc(Cn3cc(Br)c([N+](=O)[O-])n3)o2)c1O	–	–	–	100	–	·
COc1ccc(NS(=O)(=O)c2ccc(N3CCCC3)c(NC(=S)Nc3cccc(C)c3C)c2)cc1	–	–	·	57.9	–	–
Cc1cc(C)nc(-n2nc(C)cc2NC(=O)c2ccc3c(c2)OCO3)n1	·	·	·	·	·	–
CC(=O)Nc1ccc(NC(=O)CN2CCN(c3cccc(C(F)(F)F)c3)CC2)cc1	–	–	–	–	–	–
COc1ccc(C(=O)N[C@H](C(=O)Nc2ccc(OC)nc2)C(C)C)cc1	·	–	–	–	–	–
COc1cc(C(=O)NC(=S)N(CCc2ccccc2)CCc2ccccc2)cc(OC)c1OC	73	–	3.3	99	–	·
NC(=O)NOCc1c(F)cccc1Cl	–	·	·	–	–	–
SMILES	Cl transport mod	INS promoter inh	ROMK mod	Lmaj promast	WT yeast gro inh	Ins promoter up
CCCCn1c(SCC(=O)Nc2cc(C(F)(F)F)ccc2Cl)nnc1C(CC)N(C)C (stereo not given)	–	–	·	82	–	–
Cc1cccc(N2CCN(C(=O)Cc3ccc(-n4c(=O)[nH]c5ccsc5c4=O)cc3)CC2C)c1 (stereo not given)	–	–	·	56	–	–
COc1ccc(CCNC(=O)C(=O)NCCCN2CCOCC2)cc1	–	·	–	–	–	–
CC1CCN(CCCNC(=O)c2ccc(Cn3c(=S)[nH]c4ccc(Br)cc4c3=O)cc2)CC1	–	·	–	99	–	·
O=C(Nc1ccncc1)c1cn(-c2ccccc2)nc1-c1cccs1	–	–	–	95	–	·
CCS(=O)(=O)c1ccc2oc(SCC(=O)NCCc3ccccc3)nc2c1	–	–	·	–	–	–
CCOc1ccc(NC(=O)CCN2CCN(c3ccccc3OC)CC2)cc1	–	·	·	–	–	–
CC(=O)/C(N=Nc1ccc2c(c1)OCO2)=C(\C)O	–	–	–	57.0	–	–
